Experiment [1] in a line: qHTS of pediatric cancer cell lines to identify multiple opportunities for drug repurposing: Primary screen for SK-N-MC cells (AID 1347093). Also: potency is read from the fitted curve at half-maximal effect. Put shortly:
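Metabolically active cells were quantified by ATP-dependent luminescence (CellTiter-Glo, 15 min at room temperature) following 48 h treatment. Cells had been plated at 500-1,000 per well and settled for 5 h beforehand.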
(Quantitative high-throughput screening tests each substance at several concentrations.)

The nature of experiment [2]: qHTS of pediatric cancer cell lines to identify multiple opportunities for drug repurposing: Primary screen for NB-EBc1 cells (AID 1347095). Also: potency is read from the fitted curve at half-maximal effect. In outline:
(§1)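 Primary screen of approved and investigational compounds on cells in growth media at 37 degrees C, 5% CO2. MIPE set at 11-point and NPC set at 8-point dilutions; viability scored by ATP-based luminescence at 48 hours.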

Experiment [3] is described as follows: qHTS of pediatric cancer cell lines to identify multiple opportunities for drug repurposing: Primary screen for U-2 OS cells (AID 1347096). Also: nearly all actives have a fitted effect of over 50% in size. Also: potency is read from the fitted curve at half-maximal effect. Put shortly:
(§2)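 Viability after 48 h compound treatment at 37C, 500-1,000 cells/well, read as ATP luminescence with CellTiter-Glo. Primary screens used 11-point (MIPE, 0.78 nM-46 µM) or 8-point (NPC, 0.59 nM-46 µM) final concentrations; follow-up screens used 11-point dilutions.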

The nature of experiment [4]: qHTS of pediatric cancer cell lines to identify multiple opportunities for drug repurposing: Primary screen for Saos-2 cells (AID 1347097). Also: nearly all actives have a fitted effect of over 40% in size. In outline: as §1
A short description of experiment [5]: qHTS of pediatric cancer cell lines to identify multiple opportunities for drug repurposing: Primary screen for SK-N-SH cells (AID 1347098). Also: nearly all actives have a fitted effect of over 65% in size. Also: potency is read from the fitted curve at half-maximal effect. In outline: (§3)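 Cells (500-1,000/well) rested 5 h, then received compounds for 48 h; metabolically active cells were measured by CellTiter-Glo luminescence. Final concentrations spanned up to 46 µM (MIPE, 11-point) or 0.59 nM-46 µM (NPC, 8-point) in primary screens, 11-point in follow-ups.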

Experiment [6] can be described thus: qHTS of pediatric cancer cell lines to identify multiple opportunities for drug repurposing: Primary screen for NB1643 cells (AID 1347099). Also: nearly all actives have a fitted effect of over 50% in size. Also: potency is read from the fitted curve at half-maximal effect. In outline: as §1
Experiment [7] in a line: qHTS of pediatric cancer cell lines to identify multiple opportunities for drug repurposing: Primary screen for LAN-5 cells (AID 1347100). Also: potency is read from the fitted curve at half-maximal effect. Put shortly: as §2
Experiment [8] is described as follows: qHTS of pediatric cancer cell lines to identify multiple opportunities for drug repurposing: Primary screen for BT-12 cells (AID 1347101). Also: nearly all actives have a fitted effect of over 25% in size. Put shortly:
as §3

The nature of experiment [9]: qHTS of pediatric cancer cell lines to identify multiple opportunities for drug repurposing: Primary screen for BT-37 cells (AID 1347094). Also: series mostly up to about 57 µM. In outline:
as §1

The nature of experiment [10]: qHTS of pediatric cancer cell lines to identify multiple opportunities for drug repurposing: Primary screen for Rh18 cells (AID 1347102). Also: nearly all actives have a fitted effect of over 65% in size. In outline: as §2

These results are taken from PubChem BioAssay (NCATS).

Where “and” joins values, the source holds several entries; their conditions need not be identical. Equal entries are not always repeated. Inconclusive results are not listed. Calls of active or inactive are those of the source. Calls follow the shape of the dose curve; as a rule, active = well fitted curve in the direction sought with a large enough effect; inconclusive = small, poorly fitted or top-dose-only effect, or another doubt; inactive = no such curve, though single readings can be large; an effect the other way counts as inactive or inconclusive.

For the molecule `COC(=O)C(Cl)C(=O)OC`, the Potency entry in experiment [1], in [2], in experiment [3], in experiment [4], in experiment [5] and in experiment [6] was “inactive” in each case. Also, the Potency entry in experiment [7] and in experiment [8] was “inactive” in each case.
Regarding `CC(=O)NC1CCSC1=O` (configuration not stated), the Potency result in [1], in [9], in experiment [2], in [3], in experiment [5] and in [6] was “inactive” throughout. Moreover, the Potency entry in [7], in experiment [8] and in experiment [10] was “inactive” throughout.
On to `NCCc1ccc(O)cc1`, for which the Potency result in experiment [1], in experiment [9], in experiment [2], in experiment [3], in experiment [4] and in experiment [5] was “inactive” each time. Besides, the Potency entry in [6], in experiment [7], in experiment [8] and in [10] was “inactive” each time.
Consider `C=CCC1([C@H](C)CCC)C(=O)NC(=O)NC1=O`, for which the Potency result in [1], in [9], in [2], in experiment [3], in experiment [4] and in experiment [5] was “inactive” throughout. In addition, the Potency result in experiment [6], in [7] and in experiment [8] was “inactive” in each case.
With `CCOP(=S)(OCC)Oc1ccc2c(C)c(Cl)c(=O)oc2c1`, the Potency entry in experiment [1], in [9], in [3], in experiment [4], in experiment [8] and in experiment [10] was “inactive” throughout.
With `O=C(O)CCCc1ccc(N(CCCl)CCCl)cc1`, the Potency was 20.9 µM (active) in [1]; 11.9 µM (active) and 1.05 µM (active) in [2]; 9.44 µM (active) in [7]. The Potency entry in experiment [3], in experiment [4], in [5], in [6], in experiment [8] and in experiment [10] was “inactive” each time.
For `COc1ccc2c3c1O[C@H]1[C@H](O)CC[C@H]4[C@@H](C2)N(C)CC[C@@]341`, the Potency result in experiment [1], in [9], in experiment [2], in experiment [3], in [4] and in experiment [5] was “inactive” each time. In addition, the Potency result in experiment [7] and in experiment [8] was “inactive” each time.
Consider `CCN(CC)CCc1c[nH]c2ccccc12`, for which the Potency entry in experiment [1], in experiment [9], in experiment [2], in experiment [3], in [4] and in experiment [7] was “inactive” throughout. In addition, the Potency result in [8] is “inactive”. The Potency in experiment [5] was 37 µM (active).
As for `C[C@]12CC[C@@H]3c4ccc(OC(=O)N(CCCl)CCCl)cc4CC[C@H]3[C@@H]1CC[C@@H]2OP(=O)(O)O`, the Potency entry in [1], in [9], in experiment [3], in experiment [5], in experiment [6] and in [7] was “inactive” each time. The Potency entry in experiment [8] and in experiment [10] was “inactive” in each case.
Take `CNCC(=O)c1ccc(O)c(O)c1`: the Potency result in experiment [1], in [9], in experiment [2], in experiment [3], in experiment [4] and in experiment [5] was “inactive” throughout. Further, the Potency result in [6], in experiment [7], in experiment [8] and in experiment [10] was “inactive” in each case.
Turning to `Nc1ccccc1`, the Potency result in experiment [1], in experiment [9], in experiment [2], in [3], in experiment [4] and in experiment [5] was “inactive” each time. The Potency result in [6], in [7], in experiment [8] and in experiment [10] was “inactive” in each case.
As to `COC(=O)[C@@H](N)CCCN/C(N)=N/[N+](=O)[O-]`, the Potency result in experiment [1], in [9], in [2], in experiment [3], in experiment [4] and in experiment [5] was “inactive” throughout. The Potency result in [7] and in experiment [8] was “inactive” throughout.
For the molecule `C[C@]12CCC(=O)C=C1CC[C@@H]1[C@@H]2CC[C@]2(C)C(=O)CC[C@@H]12`, the Potency result in experiment [1], in experiment [9], in experiment [2], in experiment [3], in [4] and in experiment [5] was “inactive” throughout. Further, the Potency result in [7], in experiment [8] and in [10] was “inactive” each time.
With `c1ccc(CN2CCNCC2)cc1`, the Potency entry in [1], in [9], in [2], in experiment [3], in experiment [4] and in [5] was “inactive” each time. Also, the Potency result in experiment [6], in [7] and in [8] was “inactive” each time.
Consider `O=P1(N(CCCl)CCCl)NCCCO1` (configuration not stated), for which the Potency result in [1], in experiment [9], in experiment [2], in experiment [3], in [4] and in experiment [5] was “inactive” each time. The Potency result in experiment [7], in experiment [8] and in experiment [10] was “inactive” each time.
As for `CCC(C)(C)c1ccc(O)cc1`, the Potency entry in [1], in [2], in [3], in [4], in [5] and in [6] was “inactive” throughout. Further, the Potency entry in experiment [7] and in [8] was “inactive” in each case.
Consider `O=C1OC(c2ccc(O)c(S(=O)(=O)O)c2)(c2ccc(O)c(S(=O)(=O)O)c2)c2c(Br)c(Br)c(Br)c(Br)c21`, for which the Potency entry in [1], in experiment [9], in experiment [2], in [3], in experiment [4] and in experiment [5] was “inactive” each time. Further, the Potency result in experiment [7] and in [8] was “inactive” each time.
On to `O=[N+]([O-])O[C@H]1CO[C@H]2[C@@H]1OC[C@H]2O[N+](=O)[O-]`, for which the Potency result in [1], in experiment [9], in [2], in [3], in experiment [4] and in [5] was “inactive” each time. The Potency entry in experiment [7], in [8] and in experiment [10] was “inactive” each time.
As for `C[C@H](N)C(=O)c1ccccc1`, the Potency result in experiment [1], in experiment [9], in experiment [2], in experiment [3], in experiment [4] and in experiment [5] was “inactive” each time. Moreover, the Potency result in experiment [7] and in experiment [8] was “inactive” each time.
Take `CCC1(c2ccc(N)cc2)CCC(=O)NC1=O` (configuration not stated): the Potency result in experiment [1], in experiment [9], in [2], in experiment [3], in experiment [4] and in experiment [5] was “inactive” in each case. For the same molecule, the Potency entry in experiment [6], in [7] and in experiment [8] was “inactive” in each case.
For `CN(C)CCc1c[nH]c2cccc(OP(=O)(O)O)c12`, the Potency result in [1], in experiment [9], in [2], in experiment [3], in experiment [4] and in experiment [5] was “inactive” in each case. Besides, the Potency result in experiment [7], in experiment [8] and in experiment [10] was “inactive” each time.
Turning to `NC1=NC(=O)C(c2ccccc2)O1` (configuration not stated), the Potency result in experiment [1], in [9], in experiment [2], in experiment [3], in experiment [4] and in [5] was “inactive” each time. Besides, the Potency result in experiment [6], in [7], in experiment [8] and in experiment [10] was “inactive” in each case.
`C[C@](O)(CS(=O)(=O)c1ccc(F)cc1)C(=O)Nc1ccc(C#N)c(C(F)(F)F)c1`: the Potency is 0.469 µM (active) in [1]; 4.69 µM (active) in [2]; 14.8 µM (active) in experiment [3]; 2.41 µM (active) in experiment [5]; 2.96 µM (active) in experiment [6]; 2.96 µM (active) in [7]. Further, the Potency entry in [4] is “inactive”.
Take `CC(NC(C)(C)C)C(=O)c1cccc(Cl)c1` (configuration not stated): the Potency in experiment [1] is 1.1 nM (active) and 29.6 µM (active). Further, the Potency result in [9], in experiment [2], in [3], in experiment [4], in experiment [5] and in experiment [7] was “inactive” in each case. For the same molecule, the Potency entry in experiment [8] and in [10] was “inactive” throughout.
